Data as given in PMC4336329 (PLoS ONE, 2015).
The whole screen tested about 310,000 compounds, of which about 14,000 (4.5%) showed an effect of 50% or more. Effects have a minus sign here. Only a selection was taken, and strong results are over-represented in it overall.

molecular target: human ether-à-go-go-related gene (hERG) potassium channel (human, UniProt Q12809); assay: primary screen, population patch clamp on CHO cells stably expressing hERG; higher = less effect of the substance
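Also: peak tail current of the secondary pulse compared with the same well before compound.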

Chain of human ether-à-go-go-related gene (hERG) potassium channel (Q12809 whole entry, looked up): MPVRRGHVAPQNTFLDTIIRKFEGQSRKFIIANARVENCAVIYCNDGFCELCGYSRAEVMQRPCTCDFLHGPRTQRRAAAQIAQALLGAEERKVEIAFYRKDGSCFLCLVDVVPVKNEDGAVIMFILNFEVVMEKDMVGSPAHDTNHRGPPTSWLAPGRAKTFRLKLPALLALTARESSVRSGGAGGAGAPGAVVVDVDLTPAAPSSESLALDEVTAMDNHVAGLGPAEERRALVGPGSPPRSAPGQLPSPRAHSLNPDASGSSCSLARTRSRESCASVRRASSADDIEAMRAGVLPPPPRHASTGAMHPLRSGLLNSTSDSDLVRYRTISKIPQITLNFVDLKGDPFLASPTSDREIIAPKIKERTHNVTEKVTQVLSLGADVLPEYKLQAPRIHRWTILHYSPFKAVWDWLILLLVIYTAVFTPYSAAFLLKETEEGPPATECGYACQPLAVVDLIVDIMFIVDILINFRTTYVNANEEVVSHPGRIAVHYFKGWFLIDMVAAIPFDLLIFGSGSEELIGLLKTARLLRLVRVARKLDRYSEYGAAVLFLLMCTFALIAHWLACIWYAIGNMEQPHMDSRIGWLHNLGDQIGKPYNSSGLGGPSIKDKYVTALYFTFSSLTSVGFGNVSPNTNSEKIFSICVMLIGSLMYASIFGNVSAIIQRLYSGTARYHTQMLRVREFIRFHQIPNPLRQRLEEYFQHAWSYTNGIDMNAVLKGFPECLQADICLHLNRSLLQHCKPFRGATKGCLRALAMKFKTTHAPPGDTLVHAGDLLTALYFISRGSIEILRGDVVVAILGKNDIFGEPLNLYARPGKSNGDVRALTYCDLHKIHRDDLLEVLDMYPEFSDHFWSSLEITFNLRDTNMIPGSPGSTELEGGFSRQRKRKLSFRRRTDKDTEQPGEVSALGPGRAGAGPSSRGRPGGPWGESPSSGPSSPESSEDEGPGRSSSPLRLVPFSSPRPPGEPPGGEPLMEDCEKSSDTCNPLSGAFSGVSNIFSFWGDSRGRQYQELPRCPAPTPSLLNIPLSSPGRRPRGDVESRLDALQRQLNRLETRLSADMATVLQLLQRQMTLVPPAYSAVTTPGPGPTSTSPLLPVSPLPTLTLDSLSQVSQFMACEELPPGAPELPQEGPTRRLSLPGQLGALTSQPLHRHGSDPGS

SMILES | hERG current change (%, negative = inhibition) at 10uM
CCNC(=S)N1CCN(Cc2ccccc2)CC1.O=C(O)C(=O)O | -59.9%
Cc1nn(C)c(C)c1S(=O)(=O)N1CCCC(C(=O)NCCc2ccc(Cl)cc2)C1 (stereo not drawn) | -0.523%
Cc1cc(CN(C)Cc2ccc(OCC(O)CN(C)Cc3ccccc3)cc2)on1 (stereo not drawn) | -4.84%
CCCCn1c(SCc2nnc(-c3ccccc3)o2)nc2c1c(=O)n(C)c(=O)n2C | -56%
Cl.c1ccc(CNc2nc(N3CCN(Cc4ccccc4)CC3)nc3ccccc23)cc1 | -65.9%
COc1ccc(CNC(=O)C2C3C=CC4(CN(Cc5cccnc5)C(=O)C24)O3)cc1 (stereo not drawn) | -16.2%
NC(=O)N/N=C/c1cn(-c2ccccc2)nc1-c1cccs1 | -38.8%
Oc1c(Br)cc(Cl)cc1C=Nc1ccc(N2CCOCC2)cc1 | 19.6%
CCOC(=O)C1CCN(S(=O)(=O)c2ccc(Cl)s2)CC1 | -13.3%
CCN1/C(=C/C=C/C=C/c2sc3ccccc3[n+]2CC)Sc2ccccc21.[I-] | -78.9%
CC(C)NC(=S)N/N=C1\CCCc2ccccc21 | 10.4%
CCCN(Cc1cc2ccccc2[nH]c1=O)C(=O)c1cccc([N+](=O)[O-])c1 | -16.8%
Cc1ccc2nc(Cl)c(/C=N/NC(=O)[C@H]3C[C@@H]3c3ccccc3)cc2c1 | 19.5%
O=C(Cc1ccccc1)N[C@@H](Cc1ccccc1)C(=O)O | 7.29%
c1ccc2c(CSc3nnc(-c4ccncc4)o3)cccc2c1 | -12.8%
COc1cccc(OC)c1C(=O)Nc1c(C(=O)N2CCN(C)CC2)oc2ccccc12 | -29.1%
CCc1nc(NCc2ccccc2)c(C#N)c2c1CCCC2 | 23.3%
NC(=O)c1ccccc1NC(=O)c1cc(S(=O)(=O)N2CCCCC2)ccc1N1CCOCC1 | -73.9%
O=C1c2cccc(OCC(=O)N3CCCc4ccccc43)c2CCN1Cc1ccc(Br)cc1 | 6.7%
CC1(c2ccccc2)NC(=O)N(CC(=O)Nc2ccc(N3CCOCC3)cc2N2CCOCC2)C1=O (stereo not drawn) | 6.74%
Nn1cnc2cc3ccccc3cc2c1=O | 8.16%
Cc1oc2cc(O)ccc2c(=O)c1Oc1ccccc1 | -10.2%

SMILES | hERG current change (%, negative = inhibition) at 10uM
Cc1c(NC(NC(=O)CF)C(Cl)(Cl)Cl)c(=O)n(-c2ccccc2)n1C (stereo not drawn) | 4.94%
N/C(=N\OC(=O)CCCc1ccccc1)c1cccc([N+](=O)[O-])c1 | -3.9%
CCOC(=O)N1CCN(CC(O)COc2ccccc2C(C)C)CC1.Cl (stereo not drawn) | -8.87%
CN(CC(=O)Nc1ccccc1Br)C(=O)CCc1nc2ccccc2c(=O)[nH]1 | -15.8%
Cc1ccc(S(=O)(=O)NCCC(=O)Nc2cc(F)ccc2C)cc1C | 2.51%
CCCCSc1nc(C)cc(NC(=S)Nc2ccc(OC)cc2)n1 | -25.4%
Cc1ccc(Oc2ccccc2/C=C2\SC(=O)N(C)C2=O)cc1 | 4.1%
Cc1ccc(OCCCC(=O)Nc2ccc(Br)cc2)cc1 | 17.2%
CCN(Cc1ccccc1)C(=O)CSc1n[nH]c(N)n1 | 33.6%
COC(=O)c1c(NC(=O)C2(C)Cc3ccccc3C(=O)O2)sc2c1CCCC2 (stereo not drawn) | 12.7%
O=C(NCc1cccnc1)C(=O)Nc1nc2ccccc2s1 | 3.9%
O=C(Oc1ccnc2cc(Cl)ccc12)N1CCOCC1 | -1.74%
Cn1c2ccccc2c(=O)c2c(=O)n(C3CCCCC3)c(-c3ccco3)nc21 | -53.9%
CCN(CC)CCN1c2ccccc2Sc2ccccc21.O=C(O)C(=O)O | -41.3%
CC(C)(C)c1[nH]nc2c1C(C1C=CCCC1)C(C#N)=C(N)O2 (stereo not drawn) | -11%
CS(=O)(=O)N1CCN(c2ccc(NC(=O)c3ccc(-c4ccc(Cl)cc4)o3)cc2)CC1 | -10.6%
Cc1cc(C)c2[nH]c(=O)c(CN(Cc3ccccc3)C(=S)NCCCN(C)C)cc2c1 | -52.8%
O=C(Nc1cccc(-n2cnnn2)c1)C1CCCN(Cc2cccc(C(F)(F)F)c2)C1 (stereo not drawn) | -59.8%
COc1ccccc1CC(=O)N1CCN(c2ccccc2)CC1 | 9.19%
CCOc1ccccc1-c1nnc(SCC(=O)NC2(C#N)CCCC2)o1 | -19.2%
Cc1occc1-c1nnc(SCC(=O)Nc2c(F)cccc2F)n1C | -7.23%
CCCCNc1ccc(C(=O)OCCN(C)C)cc1.Cl | -11.6%

SMILES | hERG current change (%, negative = inhibition) at 10uM
CCOC(=O)N1CCC(NC(=O)c2cccc3c2C(=O)N(Cc2cccnc2)C3)CC1 | -13.9%
COc1cc(C(=O)NC(C)c2ccc(-n3ccnc3)cc2)cc(OC)c1C (stereo not drawn) | -72.9%
Cc1ccc(NC(=O)NCC2CCN(Cc3cccc(Cl)c3)CC2)c(Cl)c1 | -59.8%
COc1ccc(C(=O)OCCN2C(=O)c3ccccc3C2=O)cc1 | -5.4%
CCC(=O)n1nc(-c2ccccc2)nc1NCc1ccccc1 | 10.9%
O=C(Nc1cccc(C(=O)O)c1)/C(=C\c1ccco1)NC(=O)c1ccc(Br)o1 | -28.1%
O=C(N/C(=C/c1cccc([N+](=O)[O-])c1)C(=O)N1CCOCC1)c1ccc(Br)cc1 | -46.6%
CCN(CC)S(=O)(=O)c1ccc(N2CCOCC2)c(NC(=O)CNCCc2ccccc2)c1.O=C(O)C(=O)O | -63.8%
CN(C)CCN(Cc1ccc(Cl)cc1)c1ccccn1.Cl | -74.4%
CCOc1ccc(NC(=O)c2c(NC(=O)CN3CCCC3)sc3c2CCC3)cc1 | -3.84%
O=C(CC12CC3CC(CC(C3)C1)C2)NC1CC1 | 23.2%
CCCCNC(=S)Nc1ccc2nc(N3CCN(CC)CC3)cc(C)c2c1 | -44.6%
CC(=O)c1ccc(C(=O)NC2CC(C)(C)Cc3c2cnn3-c2ccccc2)cc1 (stereo not drawn) | -21.8%
Cc1ccc(S(=O)(=O)NC(=O)C2CCCCC2)cc1 | 14.3%
Cc1ccc(NCc2cccnc2)cc1 | 2.82%
CCOc1ccc(NC(=O)CN(C)S(=O)(=O)c2ccc3c(c2)CCC(=O)N3)cc1 | -41.3%
Cc1ccc(NC(=O)c2nnn(-c3ccc4c(c3)OCCO4)c2N)cc1 | 9.9%
Cc1cccc(OCC(=O)NCc2cc(C)nc3ccccc23)c1 | -9.05%
CCC(CC)C(=O)Nc1nnc(S(=O)(=O)N2CCc3ccccc32)s1 | 17.9%
O=C(Nc1ccccc1)c1cc([N+](=O)[O-])ccc1N1CCNCC1 | -37.8%
O=C(NCCc1ccccc1)c1ccc(-n2cnnn2)cc1 | -4.78%
CCOc1ccc(NC(=O)CN(C)C(=O)Cn2cnc3c2c(=O)n(C)c(=O)n3C)cc1OCC | 5.62%

SMILES | hERG current change (%, negative = inhibition) at 10uM
Cc1ccc(C(=O)c2coc3ccc(OCC(=O)O)cc23)cc1 | 2.16%
O=C(COc1ccccc1O)Nc1ccccc1Cl | -4.32%
Cc1cc(C(=O)N/N=C/C=C/c2cccc([N+](=O)[O-])c2)n[nH]1 | -3.28%
Nc1c(-c2cccc(Cl)c2)cnc2c(-c3ccccc3)cnn12 | 13.9%
CN(C(=O)C1CCOC1)c1nnc(-c2cnccn2)s1 (stereo not drawn) | 11.1%
COc1ccc(NC(=O)N2CCC(n3nnc4cc(C)ccc43)CC2)cc1 | -11.3%
O=C(NCc1cccc(Cl)c1)c1ccc2c(c1)SC1=NS(=O)(=O)CCN12 | -5.52%
COC(=O)C(C)n1cnc2c(nnn2Cc2ccc(Cl)cc2)c1=O (stereo not drawn) | -16.4%
CCOC(=O)C1CCCN(CCC(=O)Nc2c(C(=O)OC)[nH]c3cc(OC)ccc23)C1 (stereo not drawn) | -59.6%
CCOc1ccccc1CN1CCN(Cc2cn(C)nc2-c2ccccc2)CC1CCO (stereo not drawn) | -65.6%
CC(CCc1ccccc1)N1CCN(Cc2ccccc2)CC1 (stereo not drawn) | -75.2%
CN(C(=O)c1ccccc1OC1CCN(S(C)(=O)=O)CC1)C1CCOC1 (stereo not drawn) | 11.7%
O=C(Nc1cccc(NC(=O)c2ccccc2Cl)c1)c1cccs1 | 2.54%
CC(C)N(C)C(=O)c1ccc(OC2CCN(CCc3ccccc3)CC2)cc1 | -40.8%
CC(C)CN1CCC(=O)N(CCSc2ccc(Br)cc2)CC1 | -61.3%
CC1(C)Cc2c(sc(NC(=O)C(C)(C)C)c2C#N)C(C)(C)N1 | 3.16%
CN(CCc1nc2ccccc2[nH]1)Cc1nc(CC2CC2)no1 | -13.7%
CC(=O)Nc1ccc(OS(=O)(=O)c2cc(Cl)ccc2C)cc1 | -6.02%
O=C(CN1CCN(c2ccccc2F)CC1)NCc1ccc(Cl)cc1 | -19.1%
COC(=O)c1ccc([C@H]2C=C(C(=O)O)O[C@@H](OCc3ccc(CO)cc3)C2)cc1 | 13.6%
COc1cccc(C(=O)NC2CC3CCCC(C2)N3CC(=O)Nc2ccc(N(C)C)cc2)c1 (stereo not drawn) | -49.3%
